Records with an inconclusive call do not appear. A call without a number means that no potency is given here. Active and inactive are the calls of the source. The call rests on the fitted dose curve; in most records, active means well fitted inhibition curve with a large enough effect; inconclusive means small, poorly fitted or top-dose-only effect; inactive means flat fitted curve, though single readings scatter.
Columns and labels:
Experiment in all cases: qHTS profiling for inhibitors of Plasmodium falciparum proliferation (AID 504749); further: nearly all actives have a fitted effect of over 60% in size
Settings in all cases: P. falciparum in erythrocytes, SYBR Green DNA, 72 h; series mostly up to 12.8 µM
3D7 = test system: 3D7
Outline: (§1)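 SYBR Green fluorescence of parasite DNA, read after lysis and overnight dark incubation, measured growth over 72 h in erythrocyte culture at 0.3% parasitemia and 2.5% hematocrit. Data normalised to DMSO and 0.29 uM artemisinin, with plate-drift correction.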

AS120 = test system: AS120
Outline: as §1

ATS95 = test system: ATS95
Outline: as §1

CP185 = test system: CP185
Outline: as §1

CP191 = test system: CP191
Outline: as §1

CP192 = test system: CP192
Outline: as §1

CP217 = test system: CP217
Outline: as §1

CP247 = test system: CP247
Outline: as §1

CP252 = test system: CP252
Outline: as §1

CP256 = test system: CP256
Outline: as §1

CP262 = test system: CP262
Outline: as §1

CP266 = test system: CP266
Outline: as §1

CP291 = test system: CP291
Outline: as §1

CP305 = test system: CP305
Outline: as §1

CP315 = test system: CP315
Outline: as §1

CP325 = test system: CP325
Outline: as §1

CP329 = test system: CP329
Outline: as §1

HB3 = test system: HB3
Outline: as §1

N140 = test system: N140
Outline: as §1

TAB113 = test system: TAB113
Outline: as §1
Potency means the concentration at half of the fitted maximal effect.

SMILES	Potency (3D7)	Potency (AS120)	Potency (ATS95)	Potency (CP185)	Potency (CP191)	Potency (CP192)	Potency (CP217)	Potency (CP247)	Potency (CP252)	Potency (CP256)	Potency (CP262)	Potency (CP266)	Potency (CP291)	Potency (CP305)	Potency (CP315)	Potency (CP325)	Potency (CP329)	Potency (HB3)	Potency (N140)	Potency (TAB113)
Cc1ccc2c(c1)c1c3n2CCN[C@H]3CCC1	inactive	inactive	inactive	inactive	inactive	inactive	inactive	inactive	inactive	inactive	inactive	inactive	inactive	inactive	inactive	inactive	inactive	inactive	inactive	inactive
O=C(N/N=C\c1ccc([N+](=O)[O-])o1)c1ccc(O)cc1	1.58 µM (active)	2.82 µM (active)	3.16 µM (active)	2.24 µM (active)	3.16 µM (active)	–	3.55 µM (active)	2.82 µM (active)	3.16 µM (active)	3.55 µM (active)	–	–	4.55 µM (active)	2.56 µM (active)	5.73 µM (active)	–	5.73 µM (active)	3.55 µM (active)	3.16 µM (active)	3.16 µM (active)
COc1ccc(C[C@@](C)(N)C(=O)O)cc1OC	inactive	inactive	inactive	inactive	inactive	inactive	inactive	inactive	inactive	inactive	inactive	inactive	inactive	inactive	inactive	inactive	inactive	inactive	inactive	inactive
CC(=O)OCC(=O)[C@@]12OC(C)(C)O[C@@H]1C[C@H]1[C@H]3C[C@H](F)C4=CC(=O)C=C[C@@]4(C)[C@]3(F)[C@H](O)C[C@@]12C	inactive	inactive	inactive	inactive	inactive	inactive	inactive	inactive	inactive	inactive	inactive	inactive	inactive	inactive	inactive	inactive	inactive	inactive	inactive	inactive
CCC(=O)O[C@@]1(C(=O)SCF)[C@@H](C)C[C@H]2[C@@H]3C[C@@H](F)C4=CC(=O)C=C[C@@]4(C)[C@]3(F)[C@@H](O)C[C@]21C	–	–	–	–	–	inactive	–	inactive	–	inactive	inactive	inactive	inactive	inactive	inactive	inactive	inactive	–	3.98 µM (active)	–
COc1cc2nc(N3CCN(C(=O)[C@@H]4COc5ccccc5O4)CC3)nc(N)c2cc1OC	–	–	–	–	7.94 µM (active)	–	inactive	–	inactive	inactive	–	inactive	–	inactive	inactive	inactive	–	–	–	–
CC(=O)[C@@H]1CC[C@@H]2[C@@H]3C[C@H](C)C4=CC(=O)CC[C@@]4(C)[C@H]3[C@H](O)C[C@]21C	inactive	inactive	inactive	inactive	inactive	inactive	inactive	inactive	inactive	inactive	inactive	inactive	inactive	inactive	inactive	inactive	inactive	inactive	inactive	inactive
C[C@H](N[C@@H](C)COc1ccccc1)[C@H](O)c1ccc(O)cc1	inactive	inactive	inactive	inactive	inactive	inactive	inactive	inactive	inactive	inactive	inactive	–	inactive	inactive	inactive	inactive	inactive	inactive	inactive	inactive
CN(C)CCn1nnnc1SCC1=C(C(=O)O)N2C(=O)[C@@H](NC(=O)Cc3csc(N)n3)[C@@H]2SC1	inactive	inactive	inactive	inactive	–	inactive	inactive	inactive	inactive	inactive	inactive	inactive	inactive	inactive	inactive	inactive	inactive	–	–	–
CCN[C@@H]1CN(CCCOC)S(=O)(=O)c2sc(S(N)(=O)=O)cc21	inactive	inactive	inactive	inactive	inactive	inactive	inactive	inactive	inactive	inactive	inactive	inactive	inactive	inactive	inactive	inactive	inactive	inactive	inactive	inactive
Cc1ncc([N+](=O)[O-])n1C[C@H](O)CCl	inactive	inactive	inactive	inactive	inactive	inactive	inactive	inactive	inactive	inactive	inactive	inactive	inactive	inactive	inactive	inactive	inactive	inactive	inactive	inactive
NS(=O)(=O)c1cc2c(cc1Cl)N[C@@H](C(Cl)Cl)NS2(=O)=O	inactive	inactive	inactive	inactive	inactive	inactive	inactive	inactive	inactive	inactive	inactive	inactive	inactive	inactive	inactive	inactive	inactive	inactive	inactive	inactive
C1CCN2C[C@@H]3C[C@@H](CN4CCCC[C@H]34)[C@H]2C1	inactive	inactive	inactive	inactive	inactive	inactive	inactive	inactive	inactive	inactive	inactive	inactive	inactive	inactive	inactive	inactive	inactive	inactive	inactive	inactive
C=CC1=C(C(=O)O)N2C(=O)[C@@H](NC(=O)/C(=N\OCC(=O)O)c3csc(N)n3)[C@@H]2SC1	inactive	inactive	inactive	inactive	inactive	inactive	inactive	inactive	inactive	inactive	inactive	inactive	inactive	inactive	inactive	inactive	inactive	inactive	inactive	inactive
C[C@@H]1O[C@H](O[C@@H]2\C=C/C=C\C=C/C=C\C[C@H](C)OC(=O)/C=C\[C@H]3O[C@@H]3C[C@H](O)C[C@]3(O)C[C@@H](O)[C@@H](C(=O)O)[C@H](C2)O3)[C@@H](O)[C@H](N)[C@@H]1O (stereo in doubt)	inactive	inactive	inactive	inactive	inactive	inactive	inactive	inactive	inactive	inactive	inactive	inactive	inactive	inactive	inactive	inactive	inactive	inactive	inactive	inactive
CCOC(=O)O[C@]1(C(=O)COC(=O)CC)CC[C@@H]2[C@@H]3CCC4=CC(=O)C=C[C@@]4(C)[C@H]3[C@H](O)C[C@]21C	inactive	inactive	inactive	inactive	inactive	inactive	inactive	inactive	inactive	inactive	inactive	inactive	inactive	inactive	inactive	inactive	inactive	inactive	inactive	inactive
CC(=C(CCOP(=O)(O)O)SC(=O)c1ccccc1)N(C=O)Cc1cnc(C)nc1N	inactive	inactive	inactive	inactive	inactive	inactive	inactive	inactive	inactive	inactive	inactive	inactive	inactive	inactive	inactive	inactive	inactive	inactive	inactive	inactive
CCCCC[C@H](O)/C=C\[C@H]1[C@H](C/C=C\CCCC(=O)O)[C@@H](O)C[C@H]1O (tested in a mixture with another compound)	inactive	inactive	inactive	inactive	inactive	inactive	inactive	inactive	inactive	inactive	inactive	inactive	inactive	inactive	inactive	inactive	inactive	inactive	inactive	inactive
CN[C@H]1[C@H](O)[C@@H](O[C@@H]2[C@H](O)[C@@H](O[C@H]3OC(CN)=CC[C@H]3N)[C@@H](N)C[C@H]2N)OC[C@@]1(C)O	inactive	inactive	inactive	inactive	inactive	inactive	inactive	inactive	inactive	inactive	inactive	inactive	inactive	inactive	inactive	inactive	inactive	inactive	inactive	inactive
CN[C@H]1[C@@H](O)[C@@H](NC)[C@@H]2O[C@@]3(O)C(=O)C[C@@H](C)O[C@H]3O[C@H]2[C@H]1O	inactive	inactive	inactive	inactive	inactive	inactive	inactive	inactive	inactive	inactive	inactive	inactive	inactive	inactive	inactive	inactive	inactive	inactive	inactive	inactive
Cn1nnnc1SCC1=C(C(=O)O)N2C(=O)[C@@H](NC(=O)[C@@H](O)c3ccccc3)[C@@H]2SC1	inactive	inactive	inactive	inactive	inactive	inactive	inactive	inactive	inactive	inactive	inactive	inactive	–	inactive	inactive	inactive	inactive	inactive	inactive	inactive
CO[C@H]1[C@H](O[C@H]2O[C@@H](C)[C@@H](O[C@@H]3C[C@](C)(O)[C@H](O)[C@H](C)O3)[C@@H](N(C)C)[C@@H]2O)[C@@H](CC=O)C[C@@H](C)[C@@H](O[C@H]2CC[C@H](N(C)C)[C@H](C)O2)/C=C\C=C/C[C@@H](C)OC(=O)C[C@H]1O	inactive	inactive	–	–	inactive	inactive	–	inactive	–	–	–	–	–	–	inactive	–	inactive	inactive	inactive	–
NC[C@@H]1O[C@H](O[C@@H]2[C@H](O[C@@H]3O[C@H](CO)[C@@H](O)[C@@H]3O)[C@@H](O)[C@@H](N)C[C@H]2N)[C@@H](N)[C@H](O)[C@@H]1O	inactive	inactive	inactive	inactive	inactive	inactive	inactive	inactive	inactive	inactive	inactive	inactive	inactive	inactive	inactive	inactive	inactive	inactive	inactive	inactive

Source: PubChem BioAssay (NCATS)
